The nature of assay [1]: Quantitative highthroughput screen to assess conditional lethalithy of NOMO1 cells grown in RPMI1640 with untreated serum (RPMI+s) (AID 1963876). Also: nearly all actives have a fitted effect of over 35% in size.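 As to viability: 100% = DMSO wells and 0% = empty wells without cells.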 The method in brief: (§1)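 Each medium arm—HPLM with 10% dialyzed FBS, or RPMI1640 with 5 mM glucose and 10% untreated or dialyzed FBS—was screened against an 11-point, 3-fold compound titration for 48 h at 37 °C, with CellTiter-Glo luminescence as endpoint.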

The nature of assay [2]: Quantitative highthroughput screen to assess conditional lethalithy of NOMO1 cells grown in RPMI1640 with dialyzed fetal bovine serum (RPMI+ds) (AID 1963877). Also: nearly all actives have a fitted effect of over 30% in size.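 As to viability: series mostly up to about 46 µM; 100% = DMSO control wells and 0% = empty wells.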 An outline of the steps: as §1
Assay [3] can be described thus: Quantitative highthroughput screen to assess conditional lethalithy of NOMO1 cells grown in Human Plasma-Like Medium with dialyzed fetal bovine serum (HPLM+ds) (AID 1963878). Also: nearly all actives have a fitted effect of over 35% in size.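 As to viability: 100% = DMSO wells and 0% = empty wells on each plate.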 The method in brief:
as §1

Assay [4] in a line: Quantitative highthroughput screen to assess conditional lethalithy of P12 Ichikawa cells grown in Human Plasma-Like Medium with dialyzed fetal bovine serum (HPLM+ds) (AID 1963879). Also: nearly all actives have a fitted effect of over 35% in size. As to viability: series mostly up to about 46 µM. The conditions noted are these: Potency: viability. An outline of the steps:
as §1

Assay [5] can be described thus: Quantitative highthroughput screen to assess conditional lethalithy of P12 Ichikawa cells grown in RPMI1640 with dialyzed fetal bovine serum (RPMI+ds) (AID 1963880). Also: nearly all actives have a fitted effect of over 35% in size.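 As to viability: 100% = DMSO wells and 0% = empty wells on each plate.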 The conditions noted are these: Potency: P12-Ichikawa viability. An outline of the steps:
as §1

Assay [6] in a line: Quantitative highthroughput screen to assess conditional lethalithy of P12 Ichikawa cells grown in RPMI1640 with untreated serum (RPMI+s) (AID 1963881). Also: nearly all actives have a fitted effect of over 35% in size.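 As to viability: series mostly up to about 46 µM; 100% = DMSO wells and 0% = empty wells without cells.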 To be noted: Potency: viability. An outline of the steps:
as §1

A short description of assay [7]: Quantitative highthroughput screen to assess conditional lethalithy of SEM cells grown in Human Plasma-Like Medium with dialyzed fetal bovine serum (HPLM+ds) (AID 1963882). Also: nearly all actives have a fitted effect of over 35% in size. As to viability: series mostly up to about 46 µM. The method in brief:
as §1

Assay [8] in a line: Quantitative highthroughput screen to assess conditional lethalithy of SEM cells grown in RPMI1640 with unreated serum (RPMI+s) (AID 1963883). Also: nearly all actives have a fitted effect of over 35% in size.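 As to viability: 100% = DMSO wells and 0% = empty wells without cells.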 The method in brief:
as §1

Assay [9] in a line: Quantitative highthroughput screen to assess conditional lethalithy of SEM cells grown in RPMI1640 with dialyzed fetal bovine serum (RPMI+ds) (AID 1963884). Also: nearly all actives have a fitted effect of over 35% in size.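 As to viability: series mostly up to about 46 µM; 100% = DMSO control wells and 0% = empty wells without cells.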 An outline of the steps: as §1
Assay [10] in a line: Cellular viability qHTS for adrenocortical cancer (ACC) cell line SW-13 (AID 1963989). Also: nearly all actives have a fitted effect of over 65% in size.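 As to activity (max response): cells grown in serum-free medium with ITS supplement; % is scaled to controls: 0 for no effect and ±100 for the full control effect.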 The conditions noted are these: SW-13 ACC cells viability, CellTiter-Glo, 48 h; activity (max response): hits give low values. The method in brief:
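SW-13 cells in ITS-supplemented serum-free DMEM were plated overnight, then exposed for 48 h at 37C to compound titrations (up to 46 uM final). Viability was read by CellTiter-Glo luminescence; four-parameter logistic fits gave IC50 and efficacy.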

Assay [11] is described as follows: Cellular viability qHTS for adrenocortical cancer (ACC) cell line NCI-H295R (AID 1963990). Also: nearly all actives have a fitted effect of over 60% in size. The method in brief:
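Luminescent ATP read-out (CellTiter-Glo, 20 min RT) after 48 h drug exposure of NCI-H295R cells; a titration up to 46 uM final. Data normalized to doxorubicin (100% inhibition) and DMSO (0%); 4-parameter fit gives IC50, max response.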

SMILES strings stand for the structures. Several values for one entry are separate records, joined by “and”; a condition that tells them apart may be missing. Equal entries are not always repeated. Results filed as inconclusive are left out. Unmarked numbers belong to inactive results. Activity calls are given as the source filed them. Calls follow the shape of the dose curve; as a rule, active = well fitted curve in the direction sought with a large enough effect; inconclusive = small, poorly fitted or top-dose-only effect, or another doubt; inactive = no such curve, though single readings can be large; an effect the other way counts as inactive or inconclusive.
Potency is read from the fitted curve at half-maximal effect.

Take `NC(=O)c1ccc(I)c([N+](=O)[O-])c1`: the Potency result in [1], in [2], in assay [3], in assay [4], in assay [5] and in [6] was “inactive” in each case. Moreover, the Potency entry in [7], in assay [8], in assay [9] and in [11] was “inactive” each time. Besides, in [10], the activity (max response) was 11.3%.
In the case of `O=C(NCCCCN1CCOCC1)c1cc2ccccc2o1`, the Potency result in assay [1], in assay [2], in [3], in [4], in assay [5] and in assay [6] was “inactive” each time. Also, the Potency entry in assay [7], in assay [8], in assay [9] and in assay [11] was “inactive” throughout.
On to `Cn1cc(-c2ccc3nnc(C(F)(F)c4ccc5ncccc5c4)n3n2)cn1`, for which the Potency entry in assay [1], in assay [2], in [3], in [4], in assay [5] and in assay [6] was “inactive” each time. Also, the Potency result in assay [7], in assay [9] and in [11] was “inactive” in each case. For the same compound, in [10], the activity (max response) is 3.57%.
In the case of `Cc1c(Cn2c(C)nc3c(C(=O)O)cc(N4CCOCC4)cc32)cccc1C(F)(F)F`, the Potency entry in assay [1], in assay [2], in assay [4], in assay [5], in [6] and in [7] was “inactive” throughout. Moreover, the Potency entry in assay [8], in assay [9] and in assay [11] was “inactive” each time. Moreover, the Potency in assay [3] is 26.4 µM (active). In [10], the activity (max response) was 6.79%.
Take `O=C(O)c1cccc(-c2noc(-c3ccccc3F)n2)c1`: the Potency result in [1], in assay [2], in assay [3], in [4], in assay [5] and in assay [6] was “inactive” throughout. In addition, the Potency entry in assay [7], in assay [8], in assay [9] and in [11] was “inactive” each time.
Turning to `O=Nc1c(-c2c(O)[nH]c3cc(Br)ccc23)[nH]c2ccccc12`, the Potency was 14.8 µM (active) in [1]; 10.5 µM (active) in [2]; 5.9 µM (active) in [3]; 4.18 µM (active) in [4]; 5.9 µM (active) in [5]; 4.69 µM (active) in [6]. Besides, the Potency in assay [7] was 0.833 µM (active); in assay [8], 0.743 µM (active); in assay [9], 0.833 µM (active); in assay [10] it was 11.2 µM (active); in assay [11] it was 10 µM (active).
As to `COC(=O)N1CCN(Cc2cccc(NC(=O)Nc3ccc(C)nc3)c2F)CC1`, the Potency entry in assay [1], in assay [2], in [3], in assay [4], in [5] and in assay [6] was “inactive” each time. For the same compound, the Potency entry in assay [7], in assay [8], in [9] and in assay [11] was “inactive” throughout. Besides, in assay [10], the activity (max response) was -16.4%.
As for `Clc1ccc(-c2nc3sccn3c2C=NOCc2ccc(Cl)c(Cl)c2)cc1`, the Potency entry in assay [1], in assay [2], in assay [3], in assay [4], in assay [5] and in assay [6] was “inactive” throughout. Also, the Potency entry in assay [7] and in [9] was “inactive” throughout.
In the case of `CN(C)CCN1C(=O)c2cccc3cc(N)cc(c23)C1=O`, the Potency in assay [1] is 14.8 µM (active); in assay [2] it was 18.7 µM (active); in assay [3], 14.8 µM (active); in assay [4], 18.7 µM (active); in [5], 18.7 µM (active); in assay [6], 16.6 µM (active). Moreover, the Potency in assay [7] was 5.9 µM (active); in [8], 5.26 µM (active); in assay [9], 9.35 µM (active); in assay [10], 22.4 µM (active); in assay [11] it was 22.4 µM (active).
For `COc1ccc([C@@H]2CC(=O)c3c(O)cc(O[C@@H]4O[C@H](CO[C@@H]5O[C@@H](C)[C@H](O)[C@@H](O)[C@@H]5O)[C@@H](O)[C@H](O)[C@@H]4O)cc3O2)cc1O`, the Potency entry in [1], in [2], in assay [3], in [4], in assay [5] and in assay [6] was “inactive” in each case. The Potency entry in [7] and in assay [9] was “inactive” each time.
Take `COc1cc(F)c(C(C)C)cc1-c1ccc(C(F)(F)F)cc1CN1C(=O)O[C@H](c2cc(C(F)(F)F)cc(C(F)(F)F)c2)[C@@H]1C`: the Potency entry in [1], in [2], in assay [3], in assay [4], in assay [5] and in [6] was “inactive” throughout. Further, the Potency entry in [7], in assay [8], in assay [9] and in assay [11] was “inactive” each time. Further, in assay [10], the activity (max response) is -14.8%.
With `CCCCc1ccc(NS(=O)(=O)c2ccc(C)c(C(=O)N3CCN(c4cccc(C)c4C)CC3)c2)cc1`, the Potency entry in [1], in assay [2], in [3], in [4], in assay [5] and in assay [6] was “inactive” in each case. The Potency result in assay [7], in [8] and in assay [9] was “inactive” throughout. Further, in assay [11], the Potency was 44.7 µM (active).
On to `Cc1ccc2c(c1)C(=O)[C@]1(O)CCN(c3ccccc3)C1=N2`, for which the Potency entry in [1], in assay [2], in assay [3], in [4], in [5] and in [6] was “inactive” throughout. The Potency result in [7], in [8], in assay [9] and in [11] was “inactive” each time.
Regarding `CC(C)(F)C[C@H](N[C@@H](c1ccc(-c2ccc(S(C)(=O)=O)cc2)cc1)C(F)(F)F)C(=O)NC1(C#N)CC1`, the Potency entry in assay [1], in assay [2], in [3], in assay [4], in [5] and in assay [6] was “inactive” throughout. Also, the Potency result in assay [7], in assay [8], in assay [9] and in [11] was “inactive” throughout. Further, the activity (max response) in [10] is -2.64%.
`CCOc1cc(N)c(Cl)cc1C(=O)NCC1CN(Cc2ccc(F)cc2)CCO1` (stereo not drawn): the Potency result in assay [1], in assay [2], in assay [3], in assay [4], in assay [5] and in [6] was “inactive” in each case. The Potency entry in [7], in [8], in assay [9] and in assay [11] was “inactive” in each case. Besides, in assay [10], the activity (max response) is -20% and -11.9%.
With `C=C1C[C@@]2(O)O[C@@]3(C[C@H]2C(C)C)[C@H](C)CC[C@H]13`, the Potency result in assay [1], in assay [2], in [3], in assay [4], in assay [5] and in [6] was “inactive” in each case. Further, the Potency entry in [7] and in [9] was “inactive” throughout.
In the case of `Cc1cc(O)c2c(c1)C(=O)c1cc(O)cc(O)c1C2=O`, the Potency result in [1], in assay [2], in [3], in assay [4], in assay [5] and in assay [6] was “inactive” each time. The Potency result in assay [7], in [8], in assay [9] and in [11] was “inactive” each time. Also, in assay [10], the activity (max response) was -8.42%.

The record behind these values is PubChem BioAssay (NCATS).
